Assay results: the supplement of paper PMC10849652
The full data set covers some 7,900 targets. This sample favours those with a hit. About 0.6% of all pairs of compound and target were hits. A number with no mark means an inactive call.

Columns and labels:
Test in all cases: log2 fold change, soluble protein after heating vs DMSO (PISA); higher = thermal stabilisation; K562 cells, 10 uM, 30 min; active = over 0.2 and 3.5 SD of the protein, either way, in both replicates (recomputed)
[1] = compound: NC(=O)Nc1cc(-c2cccc(F)c2)sc1C(=O)N[C@H]1CCCNC1
How it was run: (§1)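 Soluble protein was defined as the supernatant after 21,000xg for 90 min. It came from K562 cells at 2×10^6 cells/mL given 10 μM compound for 30 min, heated in aliquots for 3 min across 48°C-58°C, pooled, and extracted in PBS with 0.5% NP-40 at 4°C, and was quantified by TMTpro 16plex LC-MS/MS with equalised channel sums. Thermal stability against control samples, from duplicates, is reported as log2 fold change.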

[2] = compound: NC(=O)c1cnc(N[C@@H]2CCCC[C@@H]2N)nc1Nc1cccc(-n2nccn2)c1
How it was run: as §1

[3] = compound: NC1(c2ccc(-c3nc4ccn5c(=O)[nH]nc5c4cc3-c3ccccc3)cc2)CCC1
How it was run: as §1

[4] = compound: NCC(=O)Nc1ccc(-n2nc(C(F)(F)F)cc2-c2ccc3c(ccc4ccccc43)c2)cc1
How it was run: as §1

entinostat = compound: Nc1ccccc1NC(=O)c1ccc(CNC(=O)OCc2cccnc2)cc1 [entinostat]
How it was run: as §1

vorinostat = compound: O=C(CCCCCCC(=O)Nc1ccccc1)NO [vorinostat]
How it was run: as §1

citarinostat = compound: O=C(CCCCCCNC(=O)c1cnc(N(c2ccccc2)c2ccccc2Cl)nc1)NO [citarinostat]
How it was run: as §1

silmitasertib = compound: O=C(O)c1ccc2c(c1)nc(Nc1cccc(Cl)c1)c1ccncc12 [silmitasertib]
How it was run: as §1

[5] = compound: O=C1NC(=O)C(c2cnc3ccccn23)=C1c1cn2c3c(cc(F)cc13)CN(C(=O)N1CCCCC1)CC2
How it was run: as §1

[6] = compound: c1cc(OCCN2CCCCC2)cc(-c2n[nH]c3ccc(-c4nnc[nH]4)cc23)c1
How it was run: as §1

entospletinib = compound: c1cn2cc(-c3ccc4cn[nH]c4c3)nc(Nc3ccc(N4CCOCC4)cc3)c2n1 [entospletinib]
How it was run: as §1

UniProt P19397, sequence (P19397 whole entry, looked up): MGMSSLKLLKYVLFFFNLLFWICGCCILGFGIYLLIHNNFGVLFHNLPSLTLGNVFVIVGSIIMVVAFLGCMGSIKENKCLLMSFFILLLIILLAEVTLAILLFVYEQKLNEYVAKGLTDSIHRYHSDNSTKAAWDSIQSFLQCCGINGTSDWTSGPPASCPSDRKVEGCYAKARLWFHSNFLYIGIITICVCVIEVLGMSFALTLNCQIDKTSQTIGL
UniProt Q8IUI8, sequence (Q8IUI8 whole entry, looked up): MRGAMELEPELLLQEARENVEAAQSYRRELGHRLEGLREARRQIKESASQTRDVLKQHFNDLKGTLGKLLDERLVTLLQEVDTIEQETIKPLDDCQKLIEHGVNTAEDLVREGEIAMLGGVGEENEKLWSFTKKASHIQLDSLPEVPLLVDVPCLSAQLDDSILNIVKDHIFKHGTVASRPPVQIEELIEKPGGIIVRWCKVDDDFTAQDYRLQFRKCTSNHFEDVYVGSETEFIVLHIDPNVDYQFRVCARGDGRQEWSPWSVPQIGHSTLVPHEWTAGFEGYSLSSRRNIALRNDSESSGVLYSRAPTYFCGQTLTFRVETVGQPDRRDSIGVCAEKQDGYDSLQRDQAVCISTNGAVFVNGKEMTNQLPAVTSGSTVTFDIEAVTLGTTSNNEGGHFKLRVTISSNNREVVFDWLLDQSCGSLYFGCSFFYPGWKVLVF
UniProt P09497, sequence (P09497 whole entry, looked up): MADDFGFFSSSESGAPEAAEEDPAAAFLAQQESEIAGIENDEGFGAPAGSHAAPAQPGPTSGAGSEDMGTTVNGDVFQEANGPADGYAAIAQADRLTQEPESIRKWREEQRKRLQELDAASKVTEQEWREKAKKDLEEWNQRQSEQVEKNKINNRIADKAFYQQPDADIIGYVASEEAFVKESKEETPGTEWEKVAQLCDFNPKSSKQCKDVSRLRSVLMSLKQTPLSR
UniProt Q14839, sequence (Q14839 whole entry, looked up): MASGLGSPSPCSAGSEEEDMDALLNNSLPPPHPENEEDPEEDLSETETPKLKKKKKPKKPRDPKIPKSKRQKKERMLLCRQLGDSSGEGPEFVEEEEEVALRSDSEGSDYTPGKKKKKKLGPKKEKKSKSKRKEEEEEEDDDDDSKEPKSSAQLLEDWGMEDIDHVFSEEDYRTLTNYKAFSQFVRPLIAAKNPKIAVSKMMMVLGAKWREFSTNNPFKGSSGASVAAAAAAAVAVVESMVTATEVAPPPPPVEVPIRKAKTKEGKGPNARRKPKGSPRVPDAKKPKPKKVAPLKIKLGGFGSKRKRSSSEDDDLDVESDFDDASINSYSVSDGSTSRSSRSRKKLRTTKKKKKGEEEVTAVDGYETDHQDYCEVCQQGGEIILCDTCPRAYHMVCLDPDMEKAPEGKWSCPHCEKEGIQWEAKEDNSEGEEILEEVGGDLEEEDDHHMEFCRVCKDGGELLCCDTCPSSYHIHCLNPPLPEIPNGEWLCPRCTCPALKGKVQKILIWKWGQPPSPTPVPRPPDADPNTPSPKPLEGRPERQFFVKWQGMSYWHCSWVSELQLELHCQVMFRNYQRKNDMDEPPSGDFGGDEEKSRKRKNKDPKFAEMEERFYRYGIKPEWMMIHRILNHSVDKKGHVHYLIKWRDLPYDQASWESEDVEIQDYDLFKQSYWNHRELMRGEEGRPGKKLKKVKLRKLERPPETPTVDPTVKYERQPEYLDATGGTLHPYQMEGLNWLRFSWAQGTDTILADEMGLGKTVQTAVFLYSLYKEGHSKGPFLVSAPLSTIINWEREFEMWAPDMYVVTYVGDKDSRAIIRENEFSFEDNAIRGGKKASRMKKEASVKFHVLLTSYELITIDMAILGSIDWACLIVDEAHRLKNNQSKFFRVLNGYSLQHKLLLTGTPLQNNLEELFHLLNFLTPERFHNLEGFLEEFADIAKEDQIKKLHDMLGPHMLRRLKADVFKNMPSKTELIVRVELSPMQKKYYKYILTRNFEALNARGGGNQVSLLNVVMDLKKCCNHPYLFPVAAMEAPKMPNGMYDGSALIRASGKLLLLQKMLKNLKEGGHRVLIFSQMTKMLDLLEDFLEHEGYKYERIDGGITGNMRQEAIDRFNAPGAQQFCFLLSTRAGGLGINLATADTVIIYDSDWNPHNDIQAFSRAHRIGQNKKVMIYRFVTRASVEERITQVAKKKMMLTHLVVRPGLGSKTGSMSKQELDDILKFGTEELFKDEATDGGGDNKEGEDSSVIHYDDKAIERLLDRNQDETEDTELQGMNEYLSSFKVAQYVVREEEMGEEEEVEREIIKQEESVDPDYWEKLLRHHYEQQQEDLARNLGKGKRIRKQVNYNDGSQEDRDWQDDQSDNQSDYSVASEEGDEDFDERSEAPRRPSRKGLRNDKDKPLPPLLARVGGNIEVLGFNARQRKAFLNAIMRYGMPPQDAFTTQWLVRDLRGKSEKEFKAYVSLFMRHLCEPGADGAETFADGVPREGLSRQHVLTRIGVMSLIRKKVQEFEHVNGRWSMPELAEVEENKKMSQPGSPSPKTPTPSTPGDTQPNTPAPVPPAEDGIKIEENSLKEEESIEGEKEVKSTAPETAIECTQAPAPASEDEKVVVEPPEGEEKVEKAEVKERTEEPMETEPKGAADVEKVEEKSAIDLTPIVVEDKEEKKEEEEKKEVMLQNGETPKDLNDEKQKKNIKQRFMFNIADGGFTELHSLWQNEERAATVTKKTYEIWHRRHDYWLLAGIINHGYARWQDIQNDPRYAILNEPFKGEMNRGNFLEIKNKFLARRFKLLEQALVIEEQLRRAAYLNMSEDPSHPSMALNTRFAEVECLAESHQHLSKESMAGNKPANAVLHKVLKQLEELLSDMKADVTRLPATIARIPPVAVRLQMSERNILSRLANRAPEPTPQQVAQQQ
UniProt Q9NXV6, sequence (Q9NXV6 whole entry, looked up): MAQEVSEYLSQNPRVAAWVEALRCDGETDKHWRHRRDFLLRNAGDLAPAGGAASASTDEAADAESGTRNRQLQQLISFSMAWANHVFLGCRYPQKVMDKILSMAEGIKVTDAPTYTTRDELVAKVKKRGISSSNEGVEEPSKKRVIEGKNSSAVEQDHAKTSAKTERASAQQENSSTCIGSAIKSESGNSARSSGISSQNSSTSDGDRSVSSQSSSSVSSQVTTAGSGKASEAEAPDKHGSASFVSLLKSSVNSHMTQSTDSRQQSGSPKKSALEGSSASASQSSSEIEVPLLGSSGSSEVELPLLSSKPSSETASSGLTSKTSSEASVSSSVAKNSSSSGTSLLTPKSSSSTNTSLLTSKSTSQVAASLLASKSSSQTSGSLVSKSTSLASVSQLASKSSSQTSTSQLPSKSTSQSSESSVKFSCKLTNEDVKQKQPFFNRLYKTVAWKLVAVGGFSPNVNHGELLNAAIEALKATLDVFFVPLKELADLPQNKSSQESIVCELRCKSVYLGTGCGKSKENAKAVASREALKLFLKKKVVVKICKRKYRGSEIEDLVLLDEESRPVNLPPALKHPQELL
UniProt P51790, sequence (P51790 whole entry, looked up): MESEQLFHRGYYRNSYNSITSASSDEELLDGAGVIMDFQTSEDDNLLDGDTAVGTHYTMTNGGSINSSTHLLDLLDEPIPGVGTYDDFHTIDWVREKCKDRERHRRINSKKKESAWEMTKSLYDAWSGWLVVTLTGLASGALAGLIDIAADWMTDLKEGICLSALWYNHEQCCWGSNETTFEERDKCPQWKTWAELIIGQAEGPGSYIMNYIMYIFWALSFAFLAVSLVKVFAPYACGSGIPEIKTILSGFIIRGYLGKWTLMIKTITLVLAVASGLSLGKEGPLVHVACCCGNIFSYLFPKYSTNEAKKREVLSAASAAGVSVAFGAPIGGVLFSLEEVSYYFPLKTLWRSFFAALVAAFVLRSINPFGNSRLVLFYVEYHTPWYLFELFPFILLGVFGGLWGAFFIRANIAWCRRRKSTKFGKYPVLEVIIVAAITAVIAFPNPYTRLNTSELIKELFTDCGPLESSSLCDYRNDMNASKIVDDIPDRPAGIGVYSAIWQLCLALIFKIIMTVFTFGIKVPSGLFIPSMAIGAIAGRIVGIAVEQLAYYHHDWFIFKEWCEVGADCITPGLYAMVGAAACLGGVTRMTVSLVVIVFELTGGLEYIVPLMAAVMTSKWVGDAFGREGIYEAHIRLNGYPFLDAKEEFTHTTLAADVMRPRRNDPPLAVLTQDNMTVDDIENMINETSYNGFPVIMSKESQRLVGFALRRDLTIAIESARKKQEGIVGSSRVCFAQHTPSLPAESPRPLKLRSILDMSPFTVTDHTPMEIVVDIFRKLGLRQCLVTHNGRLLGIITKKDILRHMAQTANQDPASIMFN
UniProt P42575, sequence (P42575 whole entry, looked up): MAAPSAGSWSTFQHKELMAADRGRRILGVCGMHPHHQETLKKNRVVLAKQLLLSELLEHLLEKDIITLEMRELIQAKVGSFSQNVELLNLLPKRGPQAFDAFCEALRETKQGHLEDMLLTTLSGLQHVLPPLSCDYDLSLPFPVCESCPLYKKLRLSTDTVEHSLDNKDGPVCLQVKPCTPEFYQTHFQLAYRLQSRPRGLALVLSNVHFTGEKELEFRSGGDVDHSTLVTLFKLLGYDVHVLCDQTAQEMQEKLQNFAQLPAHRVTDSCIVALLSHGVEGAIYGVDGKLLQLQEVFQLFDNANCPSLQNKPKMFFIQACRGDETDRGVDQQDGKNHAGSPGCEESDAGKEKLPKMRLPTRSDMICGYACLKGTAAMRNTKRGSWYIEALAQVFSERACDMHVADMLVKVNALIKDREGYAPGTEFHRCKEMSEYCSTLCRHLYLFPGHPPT

Row | Target | log2 fold change [1] | log2 fold change [2] | log2 fold change [3] | log2 fold change [4] | log2 fold change (entinostat) | log2 fold change (vorinostat) | log2 fold change (citarinostat) | log2 fold change (silmitasertib) | log2 fold change [5] | log2 fold change [6] | log2 fold change (entospletinib)
1 | CDKN2AIP (UniProt Q9NXV6) | 0.003 | 0.044 | -0.018 | -0.026 | 0.017 | 0.027 | 0.013 | 0.026 | 0.022 | -0.071 | -0.014
2 | CCAR2 isoform 2 (UniProt Q8N163) | -0.056 | -0.106 | -0.013 | -0.088 | 0.089 | 0.168 | 0.033 | -0.039 | -0.151 | 0.033 | -0.014
3 | CLUH, A0A494C0R8 | 0.031 | 0.031 | -0.003 | -0.062 | 0.09 | 0.195 | -0.026 | 0.046 | 0.118 | -0.08 | 0.119
4 | CHD4 isoform 2 (UniProt Q14839) | -0.043 | -0.07 | -0.122 | -0.039 | 0.022 | 0.049 | 0.063 | 0.099 | -0.023 | -0.069 | 0.007
5 | CASP2 (UniProt P42575) | -0.317 | -0.047 | -0.099 | 0.065 | 0.017 | 0.13 | 0.058 | 0.051 | -0.008 | -0.032 | -0.004
6 | CRLF3 (UniProt Q8IUI8) | 0.016 | -0.233 | -0.165 | -0.105 | 0.025 | -0.023 | 0.047 | 0.104 | -0.003 | -0.057 | 0.089
7 | CIT isoform 4 (UniProt O14578) | -0.072 | -0.101 | -0.108 | 0 | 0.025 | 0.041 | -0.222 | 0.049 | 0.049 | 0.293 | -0.168
8 | CDK12 (UniProt Q9NYV4) | -0.002 | 0.005 | 0.06 | 0.01 | 0.005 | 0.089 | -0.051 | -0.081 | 0.179 | -0.242 | 0.058
9 | CCNK isoform 4 (UniProt O75909) | -0.053 | -0.104 | 0.044 | -0.091 | -0.044 | -0.021 | -0.007 | -0.046 | 0.006 | -0.305 (active) | 0.037
10 | CLCN3 (UniProt P51790) | -0.019 | -0.099 | -0.264 | -0.078 | -0.012 | -0.022 | 0.011 | 0.011 | 0.038 | -0.01 | -0.003
11 | CRYM-AS1 (UniProt A6NIL9) | 0.038 | -0.014 | 0.27 | 0.042 | -0.101 | 0.014 | 0.021 | 0.031 | -0.076 | -0.135 | -0.459
12 | CD53 (UniProt P19397) | -0.15 | 0.196 | 0.133 | 0.014 | -0.044 | -0.219 | 0.013 | -0.046 | -0.037 | -0.12 | 0.073
13 | CLTB (UniProt P09497) | 0.088 | 0.101 | 0.043 | 0.117 | -0.076 | 0.003 | -0.013 | -0.005 | -0.043 | 0.07 | -0.025
14 | CLCN7 (UniProt P51798) | -0.009 | -0.162 | -0.674 (active) | -0.048 | 0.07 | 0.054 | 0.107 | 0.036 | 0.021 | -0.078 | -0.007
